Experiments:
Assay in all cases: DAPPL (digital affinity profiling via proximity ligation, sequencing); 10 mM Tris-HCl pH 7.5, 50 mM NaCl, 1 mM DTT, 4% glycerol, room temperature, 30 min; GST-TFs on glutathione beads, 16-mer random dsDNA library, 0.1% formaldehyde crosslink after washing; high values mean tight binding
Details in all cases: protein: recombinant; tags: N-terminal GST; dsDNA, one strand shown
ERF = biological target: T1, ERF (Homo sapiens, UniProt P50548 1-548)
T1 sequence: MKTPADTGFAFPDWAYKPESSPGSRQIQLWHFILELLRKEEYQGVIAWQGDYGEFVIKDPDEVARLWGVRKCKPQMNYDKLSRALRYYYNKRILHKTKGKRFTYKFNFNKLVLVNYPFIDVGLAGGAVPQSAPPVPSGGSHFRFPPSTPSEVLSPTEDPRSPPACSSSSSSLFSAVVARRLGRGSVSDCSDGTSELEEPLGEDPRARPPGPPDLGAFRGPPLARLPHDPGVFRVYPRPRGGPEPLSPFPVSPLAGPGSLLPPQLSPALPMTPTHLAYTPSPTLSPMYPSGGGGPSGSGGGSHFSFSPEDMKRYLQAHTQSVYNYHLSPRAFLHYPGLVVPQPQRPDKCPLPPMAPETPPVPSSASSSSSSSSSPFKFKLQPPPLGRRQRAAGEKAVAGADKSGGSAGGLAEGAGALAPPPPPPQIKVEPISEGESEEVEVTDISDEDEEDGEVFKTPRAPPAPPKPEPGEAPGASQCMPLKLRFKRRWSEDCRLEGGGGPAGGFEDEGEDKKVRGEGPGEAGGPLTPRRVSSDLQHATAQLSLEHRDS
Outline: (§1)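 Yeast served to express human transcription factors as GST fusions, which were then captured on glutathione beads and labelled with DNA barcodes. Pooled with a tag-only sample, they were incubated with 200 nmole of a 16-mer random double-stranded DNA library for 30 min at room temperature in Tris/NaCl/DTT/glycerol buffer, washed, crosslinked with 0.1% formaldehyde, ligated by proximity, amplified by PCR and sequenced. Dividing each hexamer's read frequency for a factor by its frequency for the tag-only sample gives the binding signal.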

ETV3L = biological target: T2, ETV3L (Homo sapiens, UniProt Q6ZN32 1-361)
T2 sequence: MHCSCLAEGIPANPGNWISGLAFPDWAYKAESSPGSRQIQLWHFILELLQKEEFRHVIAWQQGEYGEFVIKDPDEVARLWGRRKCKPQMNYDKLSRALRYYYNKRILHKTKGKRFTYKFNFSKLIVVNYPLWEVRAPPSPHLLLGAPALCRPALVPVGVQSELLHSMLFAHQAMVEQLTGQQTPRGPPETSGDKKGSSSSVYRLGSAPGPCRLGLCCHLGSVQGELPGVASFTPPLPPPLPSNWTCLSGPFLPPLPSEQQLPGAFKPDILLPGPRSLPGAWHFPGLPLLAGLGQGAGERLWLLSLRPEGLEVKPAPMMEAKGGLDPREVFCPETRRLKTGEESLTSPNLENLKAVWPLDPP
Outline: as §1

ETS2 = biological target: T3, ETS2 (Homo sapiens, UniProt P15036 1-469)
T3 sequence: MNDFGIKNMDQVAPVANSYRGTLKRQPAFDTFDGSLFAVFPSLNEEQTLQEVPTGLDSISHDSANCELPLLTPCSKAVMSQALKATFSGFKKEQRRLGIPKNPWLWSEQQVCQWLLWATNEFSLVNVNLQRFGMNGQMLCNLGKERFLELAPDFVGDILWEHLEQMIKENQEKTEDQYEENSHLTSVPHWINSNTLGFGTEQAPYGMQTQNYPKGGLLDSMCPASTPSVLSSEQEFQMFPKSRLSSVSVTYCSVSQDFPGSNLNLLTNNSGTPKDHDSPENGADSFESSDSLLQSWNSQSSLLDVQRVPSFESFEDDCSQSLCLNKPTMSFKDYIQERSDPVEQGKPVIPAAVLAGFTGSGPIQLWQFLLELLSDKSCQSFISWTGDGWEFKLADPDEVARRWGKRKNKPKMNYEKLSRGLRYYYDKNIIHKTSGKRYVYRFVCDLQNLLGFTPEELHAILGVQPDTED
Outline: as §1

SPDEF = biological target: T4, SPDEF (Homo sapiens, UniProt O95238 1-335)
T4 sequence: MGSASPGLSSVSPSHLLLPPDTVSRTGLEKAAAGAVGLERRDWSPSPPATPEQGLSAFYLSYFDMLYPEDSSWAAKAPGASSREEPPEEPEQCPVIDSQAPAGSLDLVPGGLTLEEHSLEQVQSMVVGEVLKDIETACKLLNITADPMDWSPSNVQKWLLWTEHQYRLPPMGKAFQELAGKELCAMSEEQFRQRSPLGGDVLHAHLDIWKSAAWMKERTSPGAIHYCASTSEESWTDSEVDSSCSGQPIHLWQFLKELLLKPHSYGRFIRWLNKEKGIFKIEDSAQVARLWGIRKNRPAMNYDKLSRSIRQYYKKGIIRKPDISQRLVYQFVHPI
Outline: as §1

ETV7 = biological target: T5, ETV7 (Homo sapiens, UniProt Q9Y603 1-341)
T5 sequence: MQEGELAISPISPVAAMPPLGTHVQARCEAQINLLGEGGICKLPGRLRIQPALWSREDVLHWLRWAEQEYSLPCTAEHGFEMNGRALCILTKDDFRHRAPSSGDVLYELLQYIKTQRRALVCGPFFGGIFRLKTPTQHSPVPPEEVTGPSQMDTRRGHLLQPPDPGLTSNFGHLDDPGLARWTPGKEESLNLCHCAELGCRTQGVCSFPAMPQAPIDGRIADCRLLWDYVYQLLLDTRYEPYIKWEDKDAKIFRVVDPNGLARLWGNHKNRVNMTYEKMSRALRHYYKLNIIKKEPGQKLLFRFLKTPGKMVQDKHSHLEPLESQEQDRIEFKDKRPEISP
Outline: as §1

ELF5 = biological target: T6, ELF5 (Homo sapiens, UniProt Q9UKW6-2 1-255)
T6 sequence: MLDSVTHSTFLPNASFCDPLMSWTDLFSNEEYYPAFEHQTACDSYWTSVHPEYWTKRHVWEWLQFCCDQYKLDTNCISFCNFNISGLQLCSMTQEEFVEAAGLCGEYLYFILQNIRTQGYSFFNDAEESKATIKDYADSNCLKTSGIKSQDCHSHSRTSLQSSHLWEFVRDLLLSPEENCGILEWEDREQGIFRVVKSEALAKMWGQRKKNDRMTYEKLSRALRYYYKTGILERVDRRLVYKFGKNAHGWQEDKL
Outline: as §1

ETV3 = biological target: T7, ETV3 (Homo sapiens, UniProt P41162-2 1-143)
T7 sequence: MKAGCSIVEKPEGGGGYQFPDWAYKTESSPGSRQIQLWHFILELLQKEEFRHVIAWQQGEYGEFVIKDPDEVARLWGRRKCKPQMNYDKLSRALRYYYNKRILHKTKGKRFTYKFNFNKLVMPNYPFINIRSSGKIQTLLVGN
Outline: as §1

ETV6 = ETV6 (Homo sapiens, UniProt P41212 1-452)
Outline: as §1

ETV6, sequence (P41212 whole entry): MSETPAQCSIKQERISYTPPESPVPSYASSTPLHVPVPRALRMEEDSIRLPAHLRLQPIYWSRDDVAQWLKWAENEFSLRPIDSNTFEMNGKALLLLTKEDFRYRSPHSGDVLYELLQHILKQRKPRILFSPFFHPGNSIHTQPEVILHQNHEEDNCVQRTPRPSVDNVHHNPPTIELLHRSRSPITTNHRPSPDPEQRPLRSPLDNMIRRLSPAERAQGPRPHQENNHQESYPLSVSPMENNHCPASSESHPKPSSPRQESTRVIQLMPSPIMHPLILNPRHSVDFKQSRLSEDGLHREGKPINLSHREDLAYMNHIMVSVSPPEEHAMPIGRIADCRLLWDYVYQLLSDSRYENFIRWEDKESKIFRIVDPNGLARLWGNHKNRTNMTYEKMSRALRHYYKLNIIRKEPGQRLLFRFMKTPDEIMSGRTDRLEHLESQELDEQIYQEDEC

| Sequence | binding signal (ERF) | binding signal (ETV3L) | binding signal (ETS2) | binding signal (SPDEF) | binding signal (ETV7) | binding signal (ELF5) | binding signal (ETV3) | binding signal (ETV6) |
| --- | --- | --- | --- | --- | --- | --- | --- | --- |
| ACCTCT | 1.52 fold enrichment (6-mer frequency, TF over GST control) | 1.32 fold enrichment (6-mer frequency, TF over GST control) | 1.23 fold enrichment (6-mer frequency, TF over GST control) | 1.4 fold enrichment (6-mer frequency, TF over GST control) | 1.48 fold enrichment (6-mer frequency, TF over GST control) | 1.34 fold enrichment (6-mer frequency, TF over GST control) | 1.4 fold enrichment (6-mer frequency, TF over GST control) | 1.39 fold enrichment (6-mer frequency, TF over GST control) |
| ACATTA | 1.21 fold enrichment (6-mer frequency, TF over GST control) | 1.15 fold enrichment (6-mer frequency, TF over GST control) | 1.19 fold enrichment (6-mer frequency, TF over GST control) | 1.12 fold enrichment (6-mer frequency, TF over GST control) | 1.15 fold enrichment (6-mer frequency, TF over GST control) | 1.1 fold enrichment (6-mer frequency, TF over GST control) | 1.15 fold enrichment (6-mer frequency, TF over GST control) | 1.16 fold enrichment (6-mer frequency, TF over GST control) |
| CTTATT | 1.44 fold enrichment (6-mer frequency, TF over GST control) | 1.5 fold enrichment (6-mer frequency, TF over GST control) | 1.51 fold enrichment (6-mer frequency, TF over GST control) | 1.54 fold enrichment (6-mer frequency, TF over GST control) | 1.43 fold enrichment (6-mer frequency, TF over GST control) | 1.42 fold enrichment (6-mer frequency, TF over GST control) | 1.31 fold enrichment (6-mer frequency, TF over GST control) | 1.48 fold enrichment (6-mer frequency, TF over GST control) |
| TCCGCT | 2.12 fold enrichment (6-mer frequency, TF over GST control) | 2.23 fold enrichment (6-mer frequency, TF over GST control) | 2.32 fold enrichment (6-mer frequency, TF over GST control) | 2.51 fold enrichment (6-mer frequency, TF over GST control) | 2.07 fold enrichment (6-mer frequency, TF over GST control) | 2.58 fold enrichment (6-mer frequency, TF over GST control) | 2.44 fold enrichment (6-mer frequency, TF over GST control) | 2.44 fold enrichment (6-mer frequency, TF over GST control) |
| CCCGCT | 1.37 fold enrichment (6-mer frequency, TF over GST control) | 1.47 fold enrichment (6-mer frequency, TF over GST control) | 1.22 fold enrichment (6-mer frequency, TF over GST control) | 1.32 fold enrichment (6-mer frequency, TF over GST control) | 1.36 fold enrichment (6-mer frequency, TF over GST control) | 1.39 fold enrichment (6-mer frequency, TF over GST control) | 1.36 fold enrichment (6-mer frequency, TF over GST control) | 1.38 fold enrichment (6-mer frequency, TF over GST control) |
| CCATTT | 1.32 fold enrichment (6-mer frequency, TF over GST control) | 1.25 fold enrichment (6-mer frequency, TF over GST control) | 1.41 fold enrichment (6-mer frequency, TF over GST control) | 1.21 fold enrichment (6-mer frequency, TF over GST control) | 1.24 fold enrichment (6-mer frequency, TF over GST control) | 1.31 fold enrichment (6-mer frequency, TF over GST control) | 1.34 fold enrichment (6-mer frequency, TF over GST control) | 1.34 fold enrichment (6-mer frequency, TF over GST control) |
| ATGGTA | 1.38 fold enrichment (6-mer frequency, TF over GST control) | 1.35 fold enrichment (6-mer frequency, TF over GST control) | 1.37 fold enrichment (6-mer frequency, TF over GST control) | 1.31 fold enrichment (6-mer frequency, TF over GST control) | 1.48 fold enrichment (6-mer frequency, TF over GST control) | 1.39 fold enrichment (6-mer frequency, TF over GST control) | 1.35 fold enrichment (6-mer frequency, TF over GST control) | 1.31 fold enrichment (6-mer frequency, TF over GST control) |

From article PMC7862700, “An all-to-all approach to the identification of sequence-specific readers for epigenetic DNA modifications on cytosine”
